In PubChem BioAssay (Tox21) one finds Potency and outcome data, which are given here for 14 compounds.

Inconclusive results are not listed. Values without a mark were called inactive. Active and inactive are the calls of the source. Unless noted, calls come from the whole dose curve; as a rule, active = well fitted curve in the direction sought with a large enough effect in the repeat runs; inconclusive = weak or mixed curves; inactive = no such curve, though single readings can be large; an effect the other way counts as inactive or inconclusive.

Assay [1] is described as follows: qHTS assay to identify small molecule antagonists of the retinoid acid receptor (RAR) signaling pathway - cell viability counter screen (AID 1159551). Note: nearly all actives have a fitted effect of over 35% in size. Summed up: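 Seed C3RL4 cells; next day add compound, then retinol to 1 uM final; incubate 6 h at 37 C; add CellTiter-Glo; read luminescence after 30 min at RT.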
Assay [2] is described as follows: qHTS assay to identify small molecule antagonists of the retinoic acid receptor (RAR) signaling pathway (AID 1159552; note: nearly all actives have a fitted effect of over 50% in size; note: potency is the fitted concentration of half-maximal effect). Summed up:
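Antagonism of retinol-induced RARE reporter activity was measured in C3RL4 cells. Exposure to compounds and 1 uM final retinol lasted 6 hr at 37 C, with luminescence as endpoint.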
On the technique in general: qHTS replaces the single test concentration by a dilution series.

Assay [3] can be described thus: qHTS assay to identify small molecule agonists of the retinoic acid receptor (RAR) signaling pathway (AID 1159553). Put shortly: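 Activation of retinol signaling was monitored via a RARE luciferase reporter in C3RL4 cells. After 6 hr compound treatment at 37 C, detection reagent was added for 30 min at room temperature before luminescence reading.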
Assay [4] can be described thus: qHTS assay to identify small molecule antagonists of the estrogen related receptor (ERR) signaling pathway from Tox21 library - cell viability counter screen (AID 1224834). Note: nearly all actives have a fitted effect of over 30% in size. Note: potency is the fitted concentration of half-maximal effect. Summed up:
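CellTiter-Fluor fluorescence measured; ERR cells; 17.5 h compound incubation at 37 C; 30 min reagent step.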

Assay [5] addresses Luciferin 4-monooxygenase (Photinus pyralis) (UniProt P08659). Description: qHTS assay to identify small molecule inhibitors of firefly luciferase (AID 1224835). Note: series mostly up to about 120 µM; nearly all actives have a fitted effect of over 25% in size. Summed up: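 Inhibition of purified Photinus luciferase is measured by luminescence. Substrate levels (D-luciferin, ATP) sit at their KM values. Each compound is tested in a concentration series.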
A short description of assay [6]: qHTS assay to identify small molecule agonists of the constitutive androstane receptor (CAR) signaling pathway - cell viability counter screen (AID 1224836). Note: series mostly up to about 92 µM; nearly all actives have a fitted effect of over 45% in size. Summed up:
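Double-stable HepG2 hepatoma cells (hCAR plus CYP2B6-2.2kb) are treated for 23 h at 37 C with test compounds in 15-point concentration series. PK11195 at 0.75 uM final is co-added. Cell viability is quantified by CellTiter-Fluor.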

The target of assay [7] is Nuclear receptor subfamily 1 group I member 3 (Homo sapiens) (UniProt Q14994). Description: qHTS assay to identify small molecule antagonists of the constitutive androstane receptor (CAR) signaling pathway (AID 1224838).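 Note: HepG2 cells stably expressing hCAR with CYP2B6 luciferase reporter stimulated by CITCO; nearly all actives have a fitted effect of over 40% in size.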 Note: potency is the fitted concentration of half-maximal effect. Put shortly:
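Reporter luminescence was quantified after 24 h exposure of hCAR/CYP2B6-2.2kb double-stable HepG2 cells to compounds at 15 concentrations in the presence of 50 nM CITCO final.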

Assay [8] in a line: qHTS assay to identify small molecule antagonists of the estrogen related receptor signaling pathway with the pleiotropic PPARgamma coactivator (PGC) from Tox21 10K library - cell viability counter screen (AID 1224840; active = well fitted cell-killing curve with a large enough effect in the repeat runs, not every such curve was filed as active; note: nearly all actives have a fitted effect of over 40% in size; note: potency is the fitted concentration of half-maximal effect). Put shortly:
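Here the PGC/ERR cells serve as a cytotoxicity control: they are exposed to compounds for 17.5 hours at 37 C, and live-cell signal is quantified using CellTiter-Fluor fluorescence.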

Assay [9] is described as follows: qHTS assay to identify small molecule antagonists of the estrogen related receptor signaling pathway with the pleiotropic PPARgamma coactivator (PGC) from Tox21 10K library (AID 1224841; call rule not given here; note: series mostly up to about 92 µM; actives are mostly falling curves and most rising ones were filed inactive; nearly all actives have a fitted effect of over 50% in size). Put shortly: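 Each well held 2,000 PGC/ERR cells, pre-incubated six hours (37 C, 5% CO2). Test substances in DMSO were added by pin tool and left for 18 h at 37 C before luciferase detection by One-Glo.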

A short description of assay [10]: qHTS assay to identify small molecule agonists of the estrogen related receptor signaling pathway with the pleiotropic PPARgamma coactivator (PGC) from Tox21 10K library (AID 1224842). Note: nearly all actives have a fitted effect of over 15% in size. Summed up:
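Luminescence from One-Glo (30 min, room temperature) measured after PGC/ERR cells had 18 h at 37 C with pinned compound (23 nL in DMSO). Cells had been seeded at 2,000 per well and pre-incubated 6 h.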

A short description of assay [11]: qHTS assay to identify small molecule agonists of the RXR signaling pathway - cell viability counter screen (AID 1159529). Note: nearly all actives have a fitted effect of over 50% in size. Note: potency is the fitted concentration of half-maximal effect. Summed up: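 Counter screen: CellTiter-Glo luminescence. Cells: RXR-alpha-UAS-bla HEK 293T. Medium: 2% charcoal-stripped FBS. Treatment: 16 h, 37 C. Reagent incubation: 30 min, RT.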
For assay [12], the target named is Nuclear receptor subfamily 1 group I member 3 (Homo sapiens) (UniProt Q14994). The assay is described as follows: qHTS assay to identify small molecule agonists of the constitutive androstane receptor (CAR) signaling pathway (AID 1224839). Note: series mostly up to about 92 µM; nearly all actives have a fitted effect of over 15% in size. Put shortly: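 Readout: firefly luciferase luminescence via ONE-Glo. System: HepG2 double-stable for hCAR and CYP2B6-2.2kb. Conditions: 15-point compound titration, PK11195 at 0.75 uM final, 24 h incubation.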
Sequence of Nuclear receptor subfamily 1 group I member 3 (Homo sapiens) (Q14994 whole entry, looked up): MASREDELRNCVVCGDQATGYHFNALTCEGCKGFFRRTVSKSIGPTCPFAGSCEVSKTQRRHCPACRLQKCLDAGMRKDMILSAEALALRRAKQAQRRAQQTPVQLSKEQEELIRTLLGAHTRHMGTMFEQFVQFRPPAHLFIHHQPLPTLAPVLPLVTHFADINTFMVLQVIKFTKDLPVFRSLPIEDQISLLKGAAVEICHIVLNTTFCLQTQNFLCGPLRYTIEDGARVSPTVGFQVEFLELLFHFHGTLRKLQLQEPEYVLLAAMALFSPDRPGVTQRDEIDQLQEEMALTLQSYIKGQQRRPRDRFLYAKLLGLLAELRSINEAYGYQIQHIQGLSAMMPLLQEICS

The target in assay [13] is Thyrotropin receptor (Homo sapiens) (UniProt P16473). Description: qHTS assay to identify small molecule agonists of the thyroid stimulating hormone receptor (TSHR) signaling pathway (AID 1224843; calls by dose curve; note: nearly all actives have a fitted effect of over 45% in size). Put shortly:
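HEK293 cells stably bearing the thyrotropin receptor were plated at 800 cells/well and challenged with compound (30 min, RT). Accumulated cAMP was quantified via cAMP-d2 competing for cryptate-tagged antibody.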

Assay [14] can be described thus: qHTS assay to identify small molecule antagonists of the constitutive androstane receptor (CAR) signaling pathway - cell viability counter screen (AID 1224837). Note: series mostly up to about 92 µM; nearly all actives have a fitted effect of over 45% in size. Put shortly: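 Using CellTiter-Fluor, viability is scored in HepG2 cells stably carrying hCAR and a 2.2kb CYP2B6 reporter after 23 hr compound exposure across 15 concentrations, with CITCO present at 50 nM.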

Assay [15] can be described thus: qHTS assay to identify small molecule antagonists of the estrogen related receptor (ERR) signaling pathway - cell viability counter screen (AID 1224818).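 Note: series mostly up to about 46 µM; viability measured after 17.5 h of compound exposure.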 Put shortly:
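In the same ERR cell assay, compound-treated wells (17.5 h, 37 C) were multiplexed with a fluorogenic viability reagent, CellTiter-Fluor, read after 30 min to flag cytotoxic substances.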

Assay [16] in a line: qHTS assay to identify small molecule antagonists of the estrogen related receptor signaling pathway with the pleiotropic PPARgamma coactivator (PGC) cell viability counter screen (AID 1224822; note: series mostly up to about 46 µM). Put shortly:
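Compounds in DMSO, with positive and negative controls, were applied to PGC/ERR cells (2,000/well) and left 17.5 h at 37 C before CellTiter-Fluor detection.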

Sequence of Thyrotropin receptor (Homo sapiens) (P16473 whole entry, looked up): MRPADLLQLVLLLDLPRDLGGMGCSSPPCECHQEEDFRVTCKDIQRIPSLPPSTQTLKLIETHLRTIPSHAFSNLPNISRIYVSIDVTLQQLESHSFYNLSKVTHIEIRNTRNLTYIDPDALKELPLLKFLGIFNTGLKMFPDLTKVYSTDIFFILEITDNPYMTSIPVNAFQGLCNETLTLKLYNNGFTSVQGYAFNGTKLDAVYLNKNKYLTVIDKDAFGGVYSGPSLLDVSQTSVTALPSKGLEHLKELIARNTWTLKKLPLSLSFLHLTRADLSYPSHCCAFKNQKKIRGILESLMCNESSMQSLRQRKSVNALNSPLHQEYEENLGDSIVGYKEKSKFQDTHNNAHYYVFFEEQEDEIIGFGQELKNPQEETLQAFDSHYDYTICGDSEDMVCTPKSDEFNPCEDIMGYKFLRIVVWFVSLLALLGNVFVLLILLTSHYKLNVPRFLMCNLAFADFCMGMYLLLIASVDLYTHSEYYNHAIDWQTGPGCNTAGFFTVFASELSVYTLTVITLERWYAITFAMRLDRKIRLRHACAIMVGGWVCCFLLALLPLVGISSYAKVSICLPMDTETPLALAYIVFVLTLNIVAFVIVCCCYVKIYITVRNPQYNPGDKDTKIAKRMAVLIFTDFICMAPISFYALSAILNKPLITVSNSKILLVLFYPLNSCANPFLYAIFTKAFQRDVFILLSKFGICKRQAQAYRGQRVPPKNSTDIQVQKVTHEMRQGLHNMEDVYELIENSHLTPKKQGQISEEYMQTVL
Sequence of Luciferin 4-monooxygenase (Photinus pyralis) (P08659 whole entry, looked up): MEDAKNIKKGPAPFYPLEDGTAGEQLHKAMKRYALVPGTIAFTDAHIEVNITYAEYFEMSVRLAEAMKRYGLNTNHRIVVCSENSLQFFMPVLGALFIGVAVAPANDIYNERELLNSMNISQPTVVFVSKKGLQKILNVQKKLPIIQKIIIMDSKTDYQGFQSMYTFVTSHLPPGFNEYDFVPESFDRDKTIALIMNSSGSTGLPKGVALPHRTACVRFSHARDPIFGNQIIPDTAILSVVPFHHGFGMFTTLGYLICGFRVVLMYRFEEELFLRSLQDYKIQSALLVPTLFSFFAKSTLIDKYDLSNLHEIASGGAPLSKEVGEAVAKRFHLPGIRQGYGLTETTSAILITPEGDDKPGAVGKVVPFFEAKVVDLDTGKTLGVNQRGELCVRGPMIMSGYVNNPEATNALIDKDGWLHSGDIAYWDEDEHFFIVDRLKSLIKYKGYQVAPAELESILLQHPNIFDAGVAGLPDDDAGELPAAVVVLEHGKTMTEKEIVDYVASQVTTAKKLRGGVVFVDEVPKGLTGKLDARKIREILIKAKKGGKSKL

As to `C1=Cc2ccccc2C1`, the Potency entry in assay [1], in assay [2], in assay [3], in [4], in assay [5] and in assay [6] was “inactive” each time. Moreover, the Potency entry in assay [7], in assay [8], in assay [9] and in assay [10] was “inactive” in each case.

As for `Cc1cc(O)ccc1N`, the Potency in assay [11] is 34.9 µM (active); in [4], 15.4 µM (active); in [7], 3.08 µM (active). Also, the Potency result in [2], in assay [12], in assay [9] and in assay [13] was “inactive” each time.

Turning to `NCCCOCCOCCOCCCN`, the Potency entry in assay [1], in assay [2], in [3], in assay [4], in assay [5] and in [6] was “inactive” each time. Moreover, the Potency entry in assay [14], in assay [7], in assay [12], in assay [8] and in [13] was “inactive” in each case.

In the case of `O=c1[nH]cnc2ccccc12`, the Potency entry in assay [11], in assay [2], in [3], in [4], in assay [5] and in assay [6] was “inactive” each time. The Potency result in [8] is “inactive”.

`CCOC(=O)C1=NN(c2ccccc2)C(=O)C1`: the Potency result in [1], in assay [2], in assay [3], in assay [4], in [5] and in assay [8] was “inactive” in each case. In addition, in assay [13], the Potency entry is “inactive”.

In the case of `O=C(c1ccc(O)cc1)c1ccc(O)cc1`, the Potency result in [11], in assay [2], in assay [3], in assay [4], in assay [6] and in assay [8] was “inactive” in each case. Further, the Potency result in assay [9] and in [13] was “inactive” each time.

Regarding `COCCO`, the Potency result in [1], in assay [2], in assay [3], in assay [4], in assay [5] and in [6] was “inactive” throughout. For the same compound, the Potency result in assay [7], in assay [12] and in assay [8] was “inactive” each time.

For `C=CC(=O)OCC(C)OCC(C)OCC(C)OC(=O)C=C` (stereo not drawn), the Potency entry in [11], in assay [5], in [6] and in [12] was “inactive” in each case. Also, the Potency in [2] is 61.1 µM (active); in assay [4] it was 61.1 µM (active); in assay [8] it was 54.5 µM (active).

Turning to `Nc1nc(N)c(-c2ccccc2)s1`, the Potency entry in [11], in [1], in [4], in [14], in assay [8] and in assay [9] was “inactive” in each case. Besides, in [10], the Potency entry was “inactive”.

For `CCOC(=O)C1=C(C)NC(C)=C(C(=O)OC)C1c1cccc([N+](=O)[O-])c1` (stereo not drawn), the Potency entry in assay [1], in assay [2], in [3], in assay [5], in [14] and in assay [7] was “inactive” each time. For the same compound, the Potency result in [12], in [8] and in [13] was “inactive” each time. The result in assay [15] and in assay [16] was inactive.

`COc1cc(C(C)(C)C)c(O)c(C(C)(C)C)c1`: the Potency entry in assay [11], in [4], in [6], in [14], in assay [8] and in [9] was “inactive” throughout. For the same compound, the Potency result in assay [10] is “inactive”.

On to `N#Cc1cc2ccccc2c2ccccc12`, for which the Potency entry in assay [1], in assay [2], in assay [3], in assay [4], in assay [6] and in [14] was “inactive” each time. The Potency entry in [7] and in [8] was “inactive” each time.

As to `O=c1c2ccccc2nnn1CCl`, the Potency entry in [1], in assay [2], in assay [4], in assay [5], in assay [7] and in assay [8] was “inactive” throughout. For the same compound, the Potency result in assay [13] was “inactive”.

Consider `CC1=CCC(C(C)C)C=C1` (stereo not drawn), for which the Potency entry in assay [1], in [4], in assay [5], in assay [6], in [14] and in assay [7] was “inactive” throughout. Also, the Potency result in assay [8] is “inactive”.
